Shown are actives, neighbours in structure and some others; about 27% of the full set was active somewhere.
CYP2C9 activ = CYP2C9 (human) activation | P11712 | recombinant CYP2C9, luciferin-H conversion, luminescence; stronger effect = higher value; factor 1 = untreated enzyme, 0 = blocked | activation factor at 5 µM | actives 1.4% (n = 96,000) | AID 1024;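 active = activation factor of 2 or more for CYP2C9 at a 5 µM dose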;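 note: 0 = sulfaphenazole-blocked wells and 1 = vehicle-only wells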
CYP2C9 inhib = blocks human cytochrome P450 2C9; P11712; inhibition, % at 5 µM; actives 20% (n = 96,000); CYP2C9 Supersomes, luciferin-H conversion, luminescence;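 active = blocking of liver enzyme CYP2C9 beyond about 50% at 5 µM, limit read from the data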
CYP2C19 inh = inhibitors of human CYP2C19 | actives 21% (n = 96,000) | AID 778 | P33261 | CYP2C19 Supersomes, luciferin-H EGE luminescence, 30 min | inhibition, % at 5 µM;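 active = CYP2C19 inhibition above a set limit at 5 µM in the primary screen, cut at about 50% in these data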;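 note: plate controls were negative control wells for no effect and 2.5 mM tranylcypromine positive control for full effect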
Cav32 inh = inhibitors of human Cav3.2 T-type calcium channel. Cav3.2-expressing cells, Fluo-4 calcium fluorescence FDSS; stronger effect = lower value. O95180. AID 449739. actives 4% (n = 100,000). B-score at 10 µM;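 active = single-dose well whose peak fluorescence ratio is a statistical outlier from its plate by either plate-standardised score or position-corrected B-score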
CYP2C19 act = activators of human cytochrome P450 2C19; recombinant CYP2C19, luciferin-H EGE luminescence; stronger effect = higher value; 0 = fully inhibited enzyme, 1 = untreated enzyme; activation factor at 5 µM; 96,000 tested, under 10 active; AID 1025;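 active = activation factor of at least 2 at 5 µM in the primary screen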;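 note: 0 = wells with 2.5 mM tranylcypromine and 1 = vehicle-only wells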
Active calls of the source: *; / = not tested or not shown.

SMILES	CYP2C9 activ	CYP2C9 inhib	CYP2C19 inh	Cav32 inh	CYP2C19 act
Fc1c(F)c(F)c(CSc2nc3ccccc3[nH]2)c(F)c1F	0.7	26	46	-3.9	0.5
COC(=O)NC1(C(F)(F)F)C(=O)NC(C)=C1C(=O)OC (centres undefined)	0.9	7	-2	/	1
Cc1c(C(=O)OCC(=O)N2CC(C)OC(C)C2)oc2ccc(Br)cc12 (centres undefined)	0.9	12	9	/	0.9
CCCc1nc(SCC(N)=O)[nH]c(=O)c1CC	1.1	-5	0	0.82	1
Cn1c2ccccc2c2c(C(=O)NCc3ccco3)cn(C3CCCCC3)c(=O)c21	0.5	45	20	-1.5	0.8
CCOc1cc(C)c(Cl)cc1S(=O)(=O)N(CC)CC	2*	-100	53*	-3.1	0.5
C/C(=N\NC(=S)Nc1ccc(F)cc1)C1CC1	0.4	57*	69*	0.28	0.3
C=CCn1c(SCC(=O)N2CCOCC2)nc2sc3c(c2c1=O)CCCC3	0.2	80*	71*	0.48	0.3
CCOc1ccc2nc(NC(=O)CSc3nc4cccnc4n3C)sc2c1	1.2	-23	-10	-0.031	1.1
CC(=O)N(/N=C1\Sc2ccccc2C1=O)c1ccccc1	0.4	63*	50*	-0.035	0.5
O=C(Cn1c(=O)n(CCCC(=O)NC2CCCC2)c(=O)c2ccccc21)NCCC1=CCCCC1	0.3	68*	23	/	0.8
CS(=O)(=O)N1CCN(c2ccc(NC(=O)c3ccc(-c4ccc(Cl)cc4)o3)cc2)CC1	0.9	6	21	0.0093	0.8
C=CCn1c(SCc2ccc(C#N)cc2)nnc1-c1cccc(OC)c1	0.4	64*	91*	-0.043	0.1
Cn1c(C(C#N)/C(=N\S(=O)(=O)c2cccs2)c2ccccc2)nc2ccccc21 (centres undefined)	0.7	28	2	0.18	1
Cc1ccc(C(=O)OCC(=O)NC(=O)c2cccn2C)cc1	1	1	14	0.5	0.9
O=C(CSc1nnc(CNc2ccc(F)cc2)n1-c1ccccc1)N1CCOCC1	/	/	/	1.3	/
O=C(O)C1CC(c2cccc(Br)c2)=NO1 (centres undefined)	1.2	-23	1	0.095	1
Cc1c(C(=O)N2CCC(C)CC2)sc2ncnc(N(C)c3ccccc3)c12	/	/	/	-2.2	/
Cn1nnnc1SCC(=O)N1CCc2ccccc2C1	1.2	-15	70*	0.25	0.3
Cc1ccc(-n2c(C)c3c(C)nnc(C)c3c2C)cc1	1.1	-14	58*	/	0.4
O=C(Nc1cccc(Cl)c1)N(CCCN1CCOCC1)Cc1ccccc1F	0.3	65*	28	0.57	0.7
CCOc1cccc(SCc2noc(C(=O)NCCOC)c2C(=O)O)c1	0.6	37	6	0.6	0.9
COc1ccccc1-c1noc(-c2ccccc2C(=O)Nc2cccnc2)n1	0.9	14	11	-0.98	0.9
CC1=C(C(=O)Nc2cc(-c3cccc(F)c3)[nH]n2)C2(CCCCC2)OC1=O	0.2	83*	52*	-0.14	0.5
COCC(=O)Nc1nc(-c2ccc(C)cc2)c(C)s1	/	/	/	0.56	/
SMILES	CYP2C9 activ	CYP2C9 inhib	CYP2C19 inh	Cav32 inh	CYP2C19 act
CCn1c(C)c(C(C)=O)c(SC)nc1=S	1	-2	-6	0.31	1.1
Cc1cc(C(=O)CSc2nc3ccccc3[nH]2)c(C)n1CC1CCCO1 (centres undefined)	0.4	56*	54*	-3.1	0.5
Cc1cc(C)cc(NC(=O)CSc2nc3c(c(=O)n2C)SC(C)C3)c1 (centres undefined)	0.8	18	1	-0.032	1
Cc1c(-c2nnnn2-c2ccc(F)cc2)cnc2cc3c(cc12)OCO3	0.5	50	30	0.8	0.7
CCn1c(=O)c(C(=O)NCc2ccccn2)c(O)c2ccccc21	1.5	-55	22	-0.93	0.8
COc1ccc2sc(C)nc2c1NC(C)=O	0.2	84*	18	-0.33	0.8
O=C(COc1ccc(Cl)cc1Cl)Nc1ccc(Cl)cn1	0.9	14	58*	1.3	0.4
CSc1nc2nc(C)cc(-c3ccccc3)n2n1	1	-1	-10	0.67	1.1
CCOc1ccccc1-c1nc(-c2ccc(C)nc2OC)no1	1.3	-30	13	-0.82	0.9
O=C(Cn1nnc2c(cnn2-c2ccc(F)cc2)c1=O)OC1CCCCC1	0.5	46	62*	-1.3	0.4
COc1ccc(NS(=O)(=O)c2ccc(Br)s2)cc1OC	0.1	87*	99*	-1.5	0
CC(OC(=O)c1nsc(Cl)c1Cl)C(=O)NC(C)(C)C (centres undefined)	/	/	/	0.94	/
CN(C)/C=C(/C(=O)c1ccc(Cl)cc1Cl)S(=O)(=O)c1ccc(Cl)cc1	0	95*	80*	-0.057	0.2
O=C(Nc1ccccc1C(=O)O)c1cccc(F)c1	/	/	/	-0.41	/
CCn1c(SCc2cccc(C)c2)nnc1-c1ccc(C)cc1	0.9	10	86*	-4.1	0.1
O=C(Nc1cccc(C(F)(F)F)c1)c1ccc(Cn2cc(Br)cn2)o1	0.3	69*	85*	-7.2*	0.2
COc1ccc(S(=O)(=O)Nc2ccccc2SC)cc1C	2*	-104	99*	/	0
NC(=O)Nc1ccc(Oc2c(F)c(F)c(F)c(F)c2F)cc1	0.7	31	30	-1.2	0.7
O=C1c2cccnc2C(=O)N1Cc1ccc2c(c1)OCO2	1.1	-8	8	0.52	0.9
CCCCNC(=O)CSc1nc2ccccc2c(=O)n1Cc1ccc2c(c1)OCO2	0.6	44	84*	0.12	0.2
O=C(N/N=C/c1cn(-c2ccccc2)nc1-c1ccc(F)cc1)c1ccc2c(c1)OCO2	0.4	64*	34	/	0.7
NC(=O)NC(c1ccccc1)c1cccc2ccccc12 (centres undefined)	1	-1	72*	0.54	0.3
CCCCn1c(=O)n(CC(=O)Nc2ccc(C)c(Cl)c2)c(=O)c2c1ncn2Cc1ccco1	0.4	62*	51*	-4.8	0.5
O=S(=O)(NCc1cc(-c2ccccc2Cl)no1)c1ccc(Cl)cc1	1.9	-87	93*	-7.2*	0.1
CC(c1ccco1)N(C(=O)C12CC3(C)CC(C)(CC(C)(C3)C1)C2)c1ccccn1 (centres undefined)	1	1	12	-0.44	0.9

Source: PubChem
